From paper PMC7819943, “Rice protein-binding microarrays: a tool to detect cis-acting elements near promoter regions in rice”
The full ranking holds about 39,000 sequences; the median of “fluorescence intensity (a.u.)” is about 4,300, and the highest 2% start at about 39,000. The sample as a whole holds a higher share of the highest values than the screen did.

Each sequence was assayed against T1, OsSMF1 (Oryza sativa, UniProt Q6ZLB0 1-436) (assay: protein-binding microarray (RPBM); PBS, 2% BSA, 51.3 ng/ul salmon testes DNA, 50 uM zinc acetate, 200 nM TF, 25 C, 1 h; high values mean tight binding). Conditions: protein: recombinant; tags: N-terminal polyhistidine and DsRed monomer fusion (pET32a); chain copies: 2; label: CyDye5-dUTP incorporated in the synthesized complementary strand; 3' TTTTT single-stranded linker to array surface; dsDNA, one strand shown.
T1 sequence: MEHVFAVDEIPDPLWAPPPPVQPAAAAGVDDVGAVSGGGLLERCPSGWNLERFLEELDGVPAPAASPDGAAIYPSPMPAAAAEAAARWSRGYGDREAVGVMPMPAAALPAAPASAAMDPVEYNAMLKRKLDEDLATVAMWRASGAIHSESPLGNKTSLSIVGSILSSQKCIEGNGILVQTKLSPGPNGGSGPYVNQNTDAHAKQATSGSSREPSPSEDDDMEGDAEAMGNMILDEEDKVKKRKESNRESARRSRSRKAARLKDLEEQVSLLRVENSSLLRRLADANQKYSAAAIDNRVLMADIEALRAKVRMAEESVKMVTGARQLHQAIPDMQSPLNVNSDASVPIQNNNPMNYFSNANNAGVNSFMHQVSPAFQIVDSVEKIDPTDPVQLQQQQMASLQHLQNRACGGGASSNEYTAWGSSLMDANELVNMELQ
Summary of the method: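 An Axon 4000B scanner gave the binding signal as per-feature fluorescence intensity in arbitrary units. This followed washing of a custom Agilent array that had been incubated for 1 h at 25 °C with 200 nM protein in PBS, 2% BSA, salmon testes DNA and 50 µM zinc acetate. The proteins were transcription factors fused at the N-terminus to polyhistidine and DsRed, expressed in E. coli BL21-CodonPlus and purified on Ni–NTA.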
“GGCGGTTTTGGATGACGTGGTGCCTACGTGGCTAATTTGACGGAGTCACCTAGTGCAG” was tested, and the binding signal was 35600 fluorescence intensity (a.u.). In the case of “TATGGGGCCGTGATATTCAATGTGATGTGCATACAGCATGCGGAGTCACCTAGTGCAG”, the binding signal is reported as 3720 fluorescence intensity (a.u.). “AATACTTTATGCAGGTGTTCAAATGTTCGATGTGACAGGGCGGAGTCACCTAGTGCAG” was tested, and the binding signal was 3150 fluorescence intensity (a.u.). For “GAGGAGTGGGAGGAAAATGAGTGGTGGGGAAAGGATAGGGCGGAGTCACCTAGTGCAG”, the binding signal was 4150 fluorescence intensity (a.u.). “GTTTGTTGTCGATACAATCACTAGTTGTGTTTGTTAATTTCGGAGTCACCTAGTGCAG” was tested, and the binding signal was 4170 fluorescence intensity (a.u.). With “TATGCCAAAGAGAAGCCTCGTCAGCCATCCCTTTGGCCACCGGAGTCACCTAGTGCAG” the binding signal was 7800 fluorescence intensity (a.u.). With “AATCTATATGTTATCGTCCTCCTCTTGCGTGTGGCTAGTTCGGAGTCACCTAGTGCAG” the binding signal was 3750 fluorescence intensity (a.u.). In the case of “ATAATTTGGTGTTACAGTAAACATTTGCTAATAATGGATTCGGAGTCACCTAGTGCAG”, the binding signal is reported as 49500 fluorescence intensity (a.u.). With “GAGTAGAGGTGGGAGGAAGCGGTGGTGTGGTGGGGTGGGGCGGAGTCACCTAGTGCAG” the binding signal was 8310 fluorescence intensity (a.u.). With “CTCCGTTGTGCTCTGTCTCTCTACCGCCACCATCCACTGCCGGAGTCACCTAGTGCAG” the binding signal was 39200 fluorescence intensity (a.u.). For “CAAATGCAGAAAAGATAATCTCCTTTCTCTCTCTATTAAACGGAGTCACCTAGTGCAG”, the binding signal was 31100 fluorescence intensity (a.u.). For “TCTCTCTCTCTCTCGCCATCGTCACTGCGGCTGCTGCTGCCGGAGTCACCTAGTGCAG”, the binding signal was 3810 fluorescence intensity (a.u.). For “TGAGGATGCAAGAGAATCCTAAAAGGTAAGGCAGCATGCACGGAGTCACCTAGTGCAG”, the binding signal was 44100 fluorescence intensity (a.u.). With “GGTTGAATCAAATTGTTCCTCTGTTACACTTACACATCATCGGAGTCACCTAGTGCAG” the binding signal was 3250 fluorescence intensity (a.u.). In the case of “AGTGGTGGAGAAGGAGAGGAGAGGCAGAGAGAATGAGGAGCGGAGTCACCTAGTGCAG”, the binding signal is reported as 3240 fluorescence intensity (a.u.). In the case of “CGAACGAGAATTCATGGAATCCAAGAAAAGAGACACGTGTCGGAGTCACCTAGTGCAG”, the binding signal is reported as 5610 fluorescence intensity (a.u.). With “CACCAAACCCCAACCCACCTCCAGGTCATCCACCCACATCCGGAGTCACCTAGTGCAG” the binding signal was 3900 fluorescence intensity (a.u.). In the case of “TCGAGCCGGTAGATGTCTCAGCTAGTGCTTTATCTGTTCGCGGAGTCACCTAGTGCAG”, the binding signal is reported as 3180 fluorescence intensity (a.u.). With “GTCATATTTATTTGGATGATGTGGCATGTTCTGGTGGTGACGGAGTCACCTAGTGCAG” the binding signal was 15700 fluorescence intensity (a.u.). “TGCAAATTGTGCTTTTCTATTCTGTTGTGTCTTCTGCTTTCGGAGTCACCTAGTGCAG” was tested, and the binding signal was 40700 fluorescence intensity (a.u.). For “CATTGCTTTGTTTGATCTTGTGTGCCAATAATTGATGAAACGGAGTCACCTAGTGCAG”, the binding signal was 55900 fluorescence intensity (a.u.). In the case of “CTCCTACATGCACTCCCCTCTACAAAACCACAACCAGCATCGGAGTCACCTAGTGCAG”, the binding signal is reported as 3600 fluorescence intensity (a.u.). “TTCATTCCCAAATGCCACCCGGGCCCACATGTCAGCCTCACGGAGTCACCTAGTGCAG” was tested, and the binding signal was 4670 fluorescence intensity (a.u.). “GTTTGGGGTTTCTTTCCTGCCTCGTGAGCTGACGCCGGTGCGGAGTCACCTAGTGCAG” was tested, and the binding signal was 4080 fluorescence intensity (a.u.). In the case of “TGGGCCGTGATTGAGGCCTATATATACGTGGCCTGACAAACGGAGTCACCTAGTGCAG”, the binding signal is reported as 4000 fluorescence intensity (a.u.). With “TGTCATTGACTCACGTGGGTCCTACATGTCATTGAGCTTTCGGAGTCACCTAGTGCAG” the binding signal was 10300 fluorescence intensity (a.u.). “CGAATTTGCTACCCCATTTCACAAATCAAAAGTGCAAAGCCGGAGTCACCTAGTGCAG” was tested, and the binding signal was 29200 fluorescence intensity (a.u.). For “CCCTGTCCTGAAACGCCGTGACGGCTTCTCCTTCTCCCTCCGGAGTCACCTAGTGCAG”, the binding signal was 8960 fluorescence intensity (a.u.). For “TTATAATATATATAATAAATAAATGTATGTTTACTTATAGCGGAGTCACCTAGTGCAG”, the binding signal was 19300 fluorescence intensity (a.u.). For “TGTTTGGACATATGCATGGAGCATTAAATGTGGATGAAAACGGAGTCACCTAGTGCAG”, the binding signal was 4350 fluorescence intensity (a.u.). With “TCAAGGACCTCGTCATCCTCTCAGGTAACACACTTTCCCTCGGAGTCACCTAGTGCAG” the binding signal was 3780 fluorescence intensity (a.u.). In the case of “ATACGATACCATAGGTATGTCAGCATGATATATATGTACTCGGAGTCACCTAGTGCAG”, the binding signal is reported as 3890 fluorescence intensity (a.u.). With “CAACAGCAGCAGCTACAACGCGGCATCCATGGCCGCCGCGCGGAGTCACCTAGTGCAG” the binding signal was 53300 fluorescence intensity (a.u.). For “GCCCAGCGTGCACGGCGCGACGGACTCGCGCGGCACTAGCCGGAGTCACCTAGTGCAG”, the binding signal was 5790 fluorescence intensity (a.u.). “AGAAGACGATCTCCTGAGACAAATTGCCAAAATTAAAGAACGGAGTCACCTAGTGCAG” was tested, and the binding signal was 4830 fluorescence intensity (a.u.). With “CGGGAGAGAAGCCCACGTCACTCCCATAAATGGATGTGGACGGAGTCACCTAGTGCAG” the binding signal was 9320 fluorescence intensity (a.u.). “AATCGTGTCCATGGTCTCCACCTCACGGGAGATTCTCCGCCGGAGTCACCTAGTGCAG” was tested, and the binding signal was 3830 fluorescence intensity (a.u.). In the case of “CTCCGTGAGCCCTTCCTCCTCCGCTCCTCTCCTTTCCGCCCGGAGTCACCTAGTGCAG”, the binding signal is reported as 15600 fluorescence intensity (a.u.). “TCCCGTGCAGCCGTGGCAGCCGCGCGCTGCTCGAGTCCGGCGGAGTCACCTAGTGCAG” was tested, and the binding signal was 4470 fluorescence intensity (a.u.). With “ATGCTAGAAAGTCTTATAACCTGAAACGGAGGTAGTAGGACGGAGTCACCTAGTGCAG” the binding signal was 65000 fluorescence intensity (a.u.). In the case of “AAGTCCTCCCACAAGTCAACCAACCAAAACCACGTCCAAACGGAGTCACCTAGTGCAG”, the binding signal is reported as 3420 fluorescence intensity (a.u.). With “GCCGGCGACGCTGCCGCCGTCACCACTACCGCTGCCGCGGCGGAGTCACCTAGTGCAG” the binding signal was 4140 fluorescence intensity (a.u.).
